PostGolgi ctrl – yeast control strain growth, post-Golgi counter-screen; efflux-deficient yeast background strain, growth absorbance A615, 16 h; inhibition, % at 10 µM; actives 5% (n = 98,000)
CYP2C19 inh – inhibitors of human CYP2C19; CYP2C19 Supersomes, luciferin-H EGE luminescence, 30 min; P33261; actives 21% (n = 96,000); inhibition, % at 5 µM;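 active means CYP2C19 inhibition above a set limit at 5 µM in the primary screen, cut at about 50% in these data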;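 further: plate controls were negative control wells for no effect and 2.5 mM tranylcypromine positive control for full effect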
Target sequence (P33261 whole entry, looked up): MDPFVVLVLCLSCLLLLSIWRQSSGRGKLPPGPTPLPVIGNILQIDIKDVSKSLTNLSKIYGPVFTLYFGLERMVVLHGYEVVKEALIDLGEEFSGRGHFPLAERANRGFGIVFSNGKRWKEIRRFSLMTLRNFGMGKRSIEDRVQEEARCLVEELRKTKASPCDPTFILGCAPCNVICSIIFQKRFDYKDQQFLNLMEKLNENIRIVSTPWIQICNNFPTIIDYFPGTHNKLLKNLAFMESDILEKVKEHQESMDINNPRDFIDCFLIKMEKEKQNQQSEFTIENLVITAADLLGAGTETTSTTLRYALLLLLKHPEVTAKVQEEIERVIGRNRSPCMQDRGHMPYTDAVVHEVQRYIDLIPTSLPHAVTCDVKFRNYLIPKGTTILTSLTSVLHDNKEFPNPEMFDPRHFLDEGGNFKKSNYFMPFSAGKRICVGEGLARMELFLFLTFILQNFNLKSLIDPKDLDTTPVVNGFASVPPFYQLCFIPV
CYP2C9 activ – increases human cytochrome P450 2C9 activity | actives 1.4% (n = 96,000) | activation factor at 5 µM | AID 1024 | P11712 | recombinant CYP2C9, luciferin-H conversion, luminescence; stronger effect = higher value; factor 1 = untreated enzyme, 0 = blocked;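 active means activation factor of 2 or more for CYP2C9 at a 5 µM dose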;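 further: 0 = sulfaphenazole-blocked wells and 1 = vehicle-only wells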
CYP2C19 act – increases human CYP2C19 enzyme activity. 96,000 tested, under 10 active. activation factor at 5 µM. recombinant CYP2C19, luciferin-H EGE luminescence; stronger effect = higher value; 0 = fully inhibited enzyme, 1 = untreated enzyme. P33261. AID 1025;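 active means activation factor of at least 2 at 5 µM in the primary screen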;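 further: 0 = wells with 2.5 mM tranylcypromine and 1 = vehicle-only wells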
PostGolgi yeast – growth inhibition of a yeast mutant, post-Golgi transport screen; post-Golgi transport phenotypic cell assay; inhibition, % at 10 µM; actives 0.9% (n = 98,000);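 further: yeast cells grown in 1536-well plates; yeast grown about 18 h at 30C before absorbance read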
CYP2C9 inh – human CYP2C9 inhibition; CYP2C9 Supersomes, luciferin-H conversion, luminescence; inhibition, % at 5 µM; P11712; AID 777; actives 20% (n = 96,000);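 active means blocking of liver enzyme CYP2C9 beyond about 50% at 5 µM, limit read from the data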
* marks the source's active call; other numbers are inactive results; · = no result shown. Not all results are given here. Unless noted, no stated cut-off is given here; in the data, active means inhibition above about 30%; inactive means the rest.

SMILES | PostGolgi ctrl | CYP2C19 inh | CYP2C9 activ | CYP2C19 act | PostGolgi yeast | CYP2C9 inh
O=S(=O)(c1cccs1)n1cnc2ccccc21 | 12 | 11 | 1.4 | 0.9 | 3 | -38
CCn1c2ccccc2c2cc(NC(=O)CSc3nnc(-c4ccccc4OC)n3N)ccc21 | 6 | 94* | 0.4 | 0.1 | 1 | 58*
CCOC(=O)Cn1c(-c2cccnc2Cl)nc2cc(C)c(C)cc21 | 10 | -4 | 0.9 | 1 | 4 | 6
CCNS(=O)(=O)c1ccc(OC)c(C)c1 | 11 | 24 | 2.7* | 0.8 | 0 | -174
Cc1ccc(CSc2nnc(-c3ccc4c(c3)OCO4)o2)cc1 | 7 | 13 | 0.8 | 0.9 | -3 | 15
Cc1ccsc1/C=C/c1ccc2ccccc2n1 | -6 | 3 | 1 | 1 | -8 | 4
O=C(CNS(=O)(=O)c1ccc(Br)s1)N1CCC(N2CCCCC2)CC1 | 0 | 22 | 0.8 | 0.8 | 1 | 19
Cc1c(C(=O)Nc2ccc(Oc3ccccc3)cc2)sc2nc3n(c(=O)c12)CCC3 | 31* | 8 | 0.5 | 0.9 | 15 | 48
O=C(CSc1ncnc2c1cnn2CCc1ccccc1)Nc1cccc(C(F)(F)F)c1 | 4 | 78* | 0 | 0.2 | -1 | 98*
O=C(Cn1c(C(F)(F)F)nc2ccccc21)NCCN1CCCC1 | 7 | -18 | 1.1 | 1.2 | 4 | -13
CCOc1ccccc1CN1C(=O)c2ccccc2C1C(=O)NC(C)CC (configuration not stated) | 0 | -2 | 1 | 1 | 3 | 1
NC(=O)C1CCN(C(=O)c2ccc(CS(=O)(=O)c3c(Cl)cccc3Cl)o2)CC1 | -2 | -12 | 0.9 | 1.1 | 1 | 8
O=S(=O)(Nc1cccnc1)c1ccc2c(c1)OCCO2 | 3 | 58* | 0.9 | 0.4 | -2 | 14
O=C(Nc1ccccc1)N1CCCC2CCCCC21 (configuration not stated) | 1 | 37 | 1 | 0.6 | 30* | -1
CC1CCCCN1C(=O)/C(=C\c1ccccc1)c1ccccc1 (configuration not stated) | 24 | 49 | 0.2 | 0.5 | 1 | 84*
CCCN1C(=O)N(C)C(N(O)C(=O)NC)C1(C)C (configuration not stated) | 6 | 8 | 1 | 0.9 | -4 | 4
CCC(C)c1ccc(OCC(=O)Nc2ccc(Cl)cn2)cc1 (configuration not stated) | 16 | 32 | 0.8 | 0.7 | 9 | 21
CCOC(=O)C(CCCCOc1ccc([N+](=O)[O-])cc1)C(=O)OCC | 8 | 12 | 0.7 | 0.9 | -3 | 30
CC(C)OC(=O)C(NC(=O)c1ccccc1)=C1CCCCC1 | 3 | 14 | 0.7 | 0.9 | -3 | 34
O=c1cc(CSc2nc3ccccc3[nH]2)c2ccccc2[nH]1 | 7 | 34 | 0.6 | 0.7 | -6 | 38
O=C(OCC#CCSc1nnc(-c2ccncc2)o1)c1cccs1 | -9 | 79* | 0.2 | 0.2 | -7 | 78*
O=C(CN1CCN(C(c2ccccc2)c2ccccc2)CC1)NC(=O)NCc1ccco1 | 36* | 7 | 2* | 0.9 | 5 | -96
CC(=O)Nc1ccc2[nH]c3ccccc3c2c1 | -2 | 73* | 0.9 | 0.3 | -3 | 10
Cc1sc2ncnc(NCc3ccccc3)c2c1C | 6 | 75* | 0.5 | 0.2 | -4 | 47
O=C(COc1ccccc1Br)NCc1ccco1 | 6 | 23 | 1 | 0.8 | -7 | 1
SMILES | PostGolgi ctrl | CYP2C19 inh | CYP2C9 activ | CYP2C19 act | PostGolgi yeast | CYP2C9 inh
CCC(C)NC(=O)c1ccccc1NC(=O)CN(c1ccc(OC)cc1)S(C)(=O)=O (configuration not stated) | -1 | 72* | 0 | 0.3 | 4 | 98*
Cc1ccc2nc(-c3ccc(NC(=O)Cc4cccs4)cc3)[nH]c2c1 | -1 | 3 | 0.6 | 1 | -5 | 44
Cc1ccc(C)c(NC(=O)CN(C)S(=O)(=O)c2ccc(F)cc2)c1 | 0 | 16 | 1.8 | 0.8 | 14 | -85
Cc1ccc(NC2OC(C(O)CO)C(O)C2O)cc1[N+](=O)[O-] (configuration not stated) | 9 | -17 | 1.1 | 1.2 | -1 | -8
CCOC(=O)C1=C(C)N=C(/N=C/N(C)C)SC1c1ccccc1 (configuration not stated) | 12 | 71* | 0.5 | 0.3 | 0 | 48
COC(=O)c1cc(COC(=O)c2cccnc2SC)oc1C | 12 | 12 | 1 | 0.9 | 16 | 0
C=CCSc1nc(N(CC)CC)c2sccc2n1 | 25 | 40 | 1 | 0.6 | 5 | -3
COC(=O)C1(C)NC(c2ccco2)C2C(=O)N(c3ccc(C)cc3)C(=O)C21 (configuration not stated) | 5 | 1 | 1 | 1 | -2 | 2
CCCCn1c(SCC(=O)N2CCN(c3ccccc3)CC2)nc2ccsc2c1=O | 43* | 51* | 0.1 | 0.5 | 3 | 88*
